The whole screen tested about 340,000 compounds, of which about 4,500 (1.3%) were called active. Roughly 5% stayed inconclusive and do not appear here. Calls follow the shape of the dose curve; as a rule, active = well fitted inhibition curve with a large enough effect; inconclusive = small, poorly fitted or top-dose-only effect, or another doubt; inactive = no such curve, though single readings can be large or run the other way. The full list was thinned out, with actives kept by preference.
target: DNA polymerase beta (Homo sapiens) (UniProt P06746); test: qHTS Assay for Inhibitors of DNA Polymerase Beta; conditions: Pol beta primer extension/strand displacement, fluorescence kinetic; series mostly up to 114 µM; activity change, negative = inhibition: at the top concentration
Method in brief: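 Kinetic readout of DNA synthesis with strand displacement by Pol beta. Compound and 10 nM enzyme sit 15 min at room temperature; 50 nM substrate starts the reaction, read immediately and at 10 min.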
% is scaled to controls: 0 for no effect and ±100 for the full control effect; potency is read from the fitted curve at half-maximal effect.

Activity change, negative = inhibition, inactive:
COc1ccc(Cn2ccnc2SCC(=O)Nc2ccc3c(c2)OCO3)cc1 0.783%
CCCc1cc(=O)n2[nH]c(NCc3ccc(CC)cc3)nc2n1 3.13%
COc1ccc(-c2noc(CSc3nnc(-c4ccccc4)n3-c3ccc(F)cc3)n2)c(OC)c1 2.59%
CC(=C/c1ccccc1)/C=N/NC(=O)c1cc(C)oc1C 21.3%
CCOC(=O)c1ccc(NC(=O)c2csc3c2CCCCC3)cc1 6.91%
Cc1ccc(OC(=O)CCC(=O)Nc2ccc(Br)cc2)cc1 5.33%
COc1ccc(-c2cc(C(=O)NCc3cc(OC)c(OC)c(OC)c3)[nH]n2)cc1 26.1%
CN1C/C(=C/c2cccs2)C(=O)/C(=C\c2cccs2)C1 3.47%
COc1ccc(-n2c(C)nc3c(cnn3-c3ccc(F)cc3)c2=O)cc1 42.6%
CCS(=O)(=O)c1cc([N+](=O)[O-])c(Sc2ccccc2N)s1 18%
CC(C)(C)C1CCC(=NNC(=O)c2cc(-c3ccccc3)n[nH]2)CC1 (stereo not drawn) -0.4%
COc1cc(CNCCSc2nnnn2C)ccc1OCc1ccc(Cl)cc1Cl -25.4%
Cn1c2ccccc2c(=O)c2c(=O)n(Cc3ccco3)c(COc3ccccc3)nc21 -7.71%
CC(=O)NC1C(Oc2ccc(C)cc2)OC2COC(c3ccco3)OC2C1O (stereo not drawn) -3.84%
O=C(CSc1nccn1C1CCCC1)Nc1cc(C(F)(F)F)ccc1Cl 6.31%
Cc1ccc(/C=C(\C#N)C(=O)Nc2cc(C)ccc2C)cc1 0.467%
CCCS(=O)(=O)N1CCC(n2c(C(F)(F)F)nc3cccnc32)CC1 33.3%
Cc1ccc(S(=O)(=O)N2CCCc3cc(NS(=O)(=O)c4cc(C)ccc4C)ccc32)cc1 8.08%
Cc1cccc(C2=N/C(=C/c3cccs3)C(=O)O2)c1 -0.905%
CC(=O)Nc1ccc(NC(=O)CCCc2nc(-c3ccc(C(C)(C)C)cc3)no2)cc1 28.3%
C/C(=N\NC(=O)Cc1ccc(Cl)cc1)c1ccccn1 18.3%
Cc1cccc(N2CCN(C(=O)c3cccc(S(=O)(=O)N4CCc5ccccc5C4)c3)CC2C)c1 (stereo not drawn) 2.53%
CN=C1S/C(=C\c2c(OC)cc(OC)cc2OC)C(=O)N1C 10.1%
Cc1ccc(CN2CCc3nc(N4CCN(C)CC4)ncc3C2)cc1 32%
COc1ccc(CNC(=O)CSCc2nc(-c3ccccc3F)oc2C)cc1 0.319%
Cc1ccc(C2CCN(C(=O)c3cnn(-c4ccccc4Cl)c3C3CCN(C(=O)OC(C)(C)C)CC3)C2)cc1 (stereo not drawn) 2.89%
CCOc1ccc2[nH]c(C(=O)N/N=C/c3cccc(OC)c3OC)cc2c1 -0.753%
Cc1cccc2nc(-c3ccc(Cl)s3)c(Nc3ccc4c(c3)OCCO4)n12 -14.7%
O=C(N/N=C/c1ccc(OC(=O)c2ccccc2Cl)cc1)c1ccc(O)cc1 17.4%
COc1cccc(CNC(=O)CCc2nc(-c3ccc(C)cc3)no2)c1 0.0036%
COCCNC(=O)CSc1nc(-c2ccccc2)[nH]c1-c1ccc(C)cc1 5.82%
Cc1ccc(NC(=O)C(=O)NCc2ccco2)c(C)c1 28.8%
O=C(NCCc1ccc(Cl)cc1)c1ccc2c(c1)N(Cc1ccc(F)cc1)C(=O)CS2 24.1%
Cc1cccc(NC(=O)NC2(C)CCS(=O)(=O)C2)c1 (stereo not drawn) 22.6%
COc1ccc(C(=O)Nc2cc(C)ccc2NC(=O)COc2ccccc2)cc1 1.19%
CCCn1c2ccccc2c2cnn(CC(=O)N(C)c3ccccc3CC)c(=O)c21 0.302%
Cc1cccc(C)c1Nc1nnc(SCC(=O)Nc2sccc2C#N)s1 -26.1%
Cc1c(C(=O)N2CCCC2)oc2c1-c1nn(CC(=O)NCc3ccc(OC(C)C)cc3)cc1CC2 2.91%
Cc1cccc(C)c1-n1c(C)cc(/C=C2\C(=O)NN(c3ccccc3)C2=O)c1C -1.38%
Cc1nn(-c2ccccc2)c(-n2cccc2)c1C(=O)O -15.2%
COc1ccc(CCC(=O)NCCc2csc(-c3ccc(Cl)cc3)n2)cc1 -1.93%
COc1cccc(CN2CCc3nc(SCC(=O)Nc4ccccc4)[nH]c(=O)c3C2)c1 18.1%
COc1ccc(C(=O)COC(=O)CCCC(=O)Nc2cc(C(F)(F)F)ccc2Cl)cc1 -2.85%
O=c1c(NCc2cccs2)nccn1-c1ccccc1 -23.5%
COc1ccc(N2CCN(C3=NS(=O)(=O)C(c4cccc(Br)c4)=C3C)CC2)cc1 -13.7%
COc1cccc(NC(=O)c2ccc3nc(CCc4ccccc4)oc3c2)c1 -29.7%
CCc1ccccc1NS(=O)(=O)c1ccc2nc(-c3ccccc3)[nH]c2c1 -33%
CCOC(=O)C1CCN(c2csc3ccc(C)cc3c2=O)CC1 38.3%
Cc1cc(C)c2oc(C(=O)Nc3ccc(S(=O)(=O)N(C)c4ccccc4)cc3)cc(=O)c2c1 26.5%
Cc1ccc(C)c(Oc2c(C(F)(F)F)oc3c(CN4CCN(C)CC4)c(O)ccc3c2=O)c1 -17.9%
COc1ccc(C)cc1Nc1nc2ccccc2c2nnc(C)n12 -0.842%
CCN(CCCNC(=O)c1cc(Nc2ccc(OC)cc2)nc2ccccc12)c1cccc(C)c1 30.8%
Cc1ccc(-c2ccc(CCC(=O)O)n2-c2ccc(C(N)=O)cc2)cc1 6.21%
Cc1cc(=O)oc2ccc(OCC(=O)O)cc12 -0.812%
c1ccc(-c2ccc(OCCN3CCOCC3)cc2)cc1 10.7%
Cc1nn(-c2ccc(N3CCCCC3)nn2)c(C)c1CCC(=O)NCc1ccc(F)cc1 -15.3%
CCCCOC(=O)CSc1ncnc2sc3c(c12)CCC(C)C3 (stereo not drawn) 19.6%
CCN(Cc1ccccc1)S(=O)(=O)c1ccc2c(c1)CCCN2C(C)=O 31.7%
CC(=O)c1cccc(Nc2ccc3cc(S(=O)(=O)N4CCC(C)CC4)ccc3n2)c1 -0.0137%
COc1cc(/C=C2/C(=O)NN(c3cccc(Cl)c3)C2=O)cc(Br)c1O -5.39%
Clc1ccccc1CSc1nncn2c1cc1occc12 3.29%
CCc1c(C)nc2cc(-c3cccs3)[nH]n2c1=O 8.34%
CCc1cccc(OC2OC(CO)C(O)C(O)C2NC(C)=O)c1 (stereo not drawn) -1.07%
Cc1cc2c(cc3c(SCc4cccc(Cl)c4)nnc(C)n32)o1 2.13%
COc1cc(OC)cc(C(=O)OCC(=O)Nc2ccc(F)cc2F)c1 -0.999%
COc1cc(NC(=O)CSc2nc3nc(C)c(Cc4ccc(C)cc4)c(C)n3n2)cc(OC)c1OC -28.1%
CCC(=O)N1c2ccccc2CC1C(=O)N1CCN(c2cccc(OC)c2)CC1 (stereo not drawn) -16%
CC(C)c1ccc(NC(=O)Cn2ncc3ccccc32)cc1 31.7%
COc1ccc(OC)c(NC(=O)CSc2nc3ccccc3nc2N2CCCCC2)c1 -7.89%
CCN1CCN(C(c2ccc(C)cc2)c2c(O)cc(C)n(Cc3ccco3)c2=O)CC1 (stereo not drawn) -20%
Cc1cc(=O)oc2cc(OCC(=O)Nc3nnc(C4CC4)s3)ccc12 0.954%
Cc1ccc(CNC(=O)CCc2c(C)nn(-c3ccc(N4CCCC4)nn3)c2C)cc1 2.86%
CCn1cc(C(=O)N2CCN(c3cc(C)ccc3C)CC2)c(=O)c2cc(S(=O)(=O)N(C)C3CCCCC3)ccc21 18.9%
COc1cc(OC)c(C2C=C(C(=O)O)Nc3ncnn32)cc1OC (stereo not drawn) 31.7%
O=S(=O)(c1ccccc1)c1nc(-c2ccc(Cl)cc2Cl)oc1N1CCCCC1 2.22%
COc1cccc(N2CCN(C(=O)CCCCCn3c(=O)[nH]c4ccccc4c3=O)CC2)c1 27.1%
CCOc1ccccc1CNC(=O)Nc1cn(CC(C)C)c(=O)c2ccccc12 5.13%

Potency, active:
COc1ccc(OCc2nnc3n2N=C(c2ccccc2)C(CC(=O)O)S3)cc1 (stereo not drawn) 22.4 µM
Oc1c(Cl)cc(Cl)c(Cl)c1Cc1c(O)c(Cl)cc(Cl)c1Cl 28.2 µM
O=c1nc2s/c(=C\c3ccco3)c(=O)n2nc1Cc1ccccc1 14.1 µM
CCOC(=O)Cc1csc(NC(=O)COc2ccc3c(C)cc(=O)oc3c2)n1 44.7 µM
CC(C)c1ccc(NC(=O)Cn2nnc(C(=O)NCCc3ccccc3)c2N)cc1 7.94 µM
Cc1cc(C(=O)N/N=C/c2ccc(O)c([N+](=O)[O-])c2)c(C)n1-c1ccc(F)cc1 20 µM
CCSC1=C(C#N)C(=O)n2c1cc1c2CCCC1 39.8 µM
O=C(COC(=O)c1ccc(F)cc1F)Nc1ncccn1 35.5 µM
CC(C)c1nc2oc3c(N4CCN(C)CC4)ncnc3c2c2c1CCC2 12.6 µM
Cc1ccc(Nc2cc(=O)n(C3CCCCC3)c(=O)[nH]2)cc1C 56.2 µM
c1ccc(-c2cc(-c3nnc4sc(-c5ccccn5)nn34)[nH]n2)cc1 39.8 µM
COCCCNC(=S)N1CCCC(c2nc3cc(C)c(C)cc3[nH]2)C1 (stereo not drawn) 39.8 µM
Cc1ccc(C)n1C(Cc1ccccc1)C(=O)O (stereo not drawn) 10 µM
CS(=O)(=O)N(CC(=O)NCc1ccco1)c1ccc2c(c1)OCO2 50.1 µM
CCOc1ccccc1/C=c1\sc2nc(-c3ccco3)nn2c1=O 11.2 µM
O=C(Nc1nnc(Cc2ccc(Cl)cc2)s1)c1cccnc1 22.4 µM
O=C(COc1ccc(-n2cnnn2)cc1)Nc1ccccc1Cl 28.2 µM
O=C(CSC(=S)N1CCOCC1)c1cc(Br)cc(Br)c1O 31.6 µM
Cc1ccc(O)c(/C=N/NC(=O)COc2ccc3c(C)cc(=O)oc3c2)c1 22.4 µM
O=c1nc(N/N=C/c2ccco2)cn[nH]1 11.2 µM

Potency, inactive:
CCC1=Nc2cc(C(=O)NCC(C)c3ccccc3)ccc2Sc2ccc(C)cc21 (stereo not drawn)
